# Assay results reported in PMC7862700, “An all-to-all approach to the identification of sequence-specific readers for epigenetic DNA modifications on cytosine”.
# What was measured:
# Test in all cases: DAPPL (digital affinity profiling via proximity ligation, sequencing); 10 mM Tris-HCl pH 7.5, 50 mM NaCl, 1 mM DTT, 4% glycerol, room temperature, 30 min; GST-TFs on glutathione beads, 16-mer random dsDNA library, 0.1% formaldehyde crosslink after washing; high values mean tight binding
# Conditions in all cases: protein: recombinant; tags: N-terminal GST; dsDNA, one strand shown
# ETV5 = ETV5 (Homo sapiens, UniProt P41161 1-510)
# ETV5, sequence (P41161 whole entry, the tested form may be a part): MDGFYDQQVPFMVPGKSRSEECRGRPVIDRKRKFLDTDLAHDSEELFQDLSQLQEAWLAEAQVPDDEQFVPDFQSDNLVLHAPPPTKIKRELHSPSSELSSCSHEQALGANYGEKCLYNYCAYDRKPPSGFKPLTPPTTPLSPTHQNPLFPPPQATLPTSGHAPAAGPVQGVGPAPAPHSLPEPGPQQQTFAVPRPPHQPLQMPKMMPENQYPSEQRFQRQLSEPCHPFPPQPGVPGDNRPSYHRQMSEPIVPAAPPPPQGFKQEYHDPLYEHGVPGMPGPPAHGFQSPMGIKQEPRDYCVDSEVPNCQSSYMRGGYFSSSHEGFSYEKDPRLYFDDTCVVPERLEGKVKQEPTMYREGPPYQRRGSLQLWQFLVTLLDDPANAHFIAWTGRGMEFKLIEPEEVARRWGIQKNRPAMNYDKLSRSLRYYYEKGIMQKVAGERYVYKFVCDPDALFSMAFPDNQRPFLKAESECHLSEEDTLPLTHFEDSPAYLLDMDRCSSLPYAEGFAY
# Summary of the method: (§1)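 Sequencing on an Illumina NextSeq500 followed washing, crosslinking with 0.1% formaldehyde, proximity ligation (BsaI/T4 ligase, 1 h, 37 °C) and PCR amplification of pools that had been incubated for 30 min at room temperature with 200 nmole of a random double-stranded 16-mer DNA library in Tris/NaCl/DTT/glycerol buffer. Each pool held DNA-barcoded human transcription factors, expressed in yeast as GST fusions and captured on glutathione beads, plus a tag-only sample. Binding signal is a hexamer's read frequency for a factor divided by its frequency in the tag-only sample.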
# SPIC = molecular target: T1, SPIC (Homo sapiens, UniProt Q8N5J4 1-248)
# T1 sequence: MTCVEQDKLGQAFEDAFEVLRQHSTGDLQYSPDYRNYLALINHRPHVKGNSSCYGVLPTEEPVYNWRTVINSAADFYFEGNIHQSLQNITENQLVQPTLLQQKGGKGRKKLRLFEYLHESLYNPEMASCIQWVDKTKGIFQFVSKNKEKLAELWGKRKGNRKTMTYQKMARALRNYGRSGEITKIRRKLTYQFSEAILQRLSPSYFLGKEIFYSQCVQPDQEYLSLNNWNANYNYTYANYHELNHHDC
# Summary of the method: as §1
# ELF4 = ELF4 (Homo sapiens, UniProt Q99607 1-663)
# ELF4, sequence (Q99607 whole entry): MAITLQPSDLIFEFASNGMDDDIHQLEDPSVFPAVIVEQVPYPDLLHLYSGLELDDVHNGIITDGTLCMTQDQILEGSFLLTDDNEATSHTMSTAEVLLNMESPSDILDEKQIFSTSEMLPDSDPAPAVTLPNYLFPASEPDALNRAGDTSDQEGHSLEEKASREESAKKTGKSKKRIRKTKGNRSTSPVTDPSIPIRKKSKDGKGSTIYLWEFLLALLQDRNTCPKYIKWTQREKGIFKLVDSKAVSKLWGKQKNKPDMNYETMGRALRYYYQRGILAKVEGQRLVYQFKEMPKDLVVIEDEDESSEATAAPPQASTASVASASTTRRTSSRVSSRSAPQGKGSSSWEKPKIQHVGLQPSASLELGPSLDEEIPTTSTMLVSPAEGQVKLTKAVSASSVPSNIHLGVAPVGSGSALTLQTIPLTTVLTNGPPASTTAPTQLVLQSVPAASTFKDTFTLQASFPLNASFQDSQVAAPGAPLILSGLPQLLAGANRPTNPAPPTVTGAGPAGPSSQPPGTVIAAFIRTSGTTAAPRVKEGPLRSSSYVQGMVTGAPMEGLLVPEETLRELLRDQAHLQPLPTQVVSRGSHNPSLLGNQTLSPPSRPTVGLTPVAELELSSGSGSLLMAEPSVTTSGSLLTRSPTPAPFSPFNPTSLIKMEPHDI
# Summary of the method: as §1
# ETV1 = ETV1 (Homo sapiens, UniProt P50549 1-477)
# ETV1, sequence (P50549 whole entry): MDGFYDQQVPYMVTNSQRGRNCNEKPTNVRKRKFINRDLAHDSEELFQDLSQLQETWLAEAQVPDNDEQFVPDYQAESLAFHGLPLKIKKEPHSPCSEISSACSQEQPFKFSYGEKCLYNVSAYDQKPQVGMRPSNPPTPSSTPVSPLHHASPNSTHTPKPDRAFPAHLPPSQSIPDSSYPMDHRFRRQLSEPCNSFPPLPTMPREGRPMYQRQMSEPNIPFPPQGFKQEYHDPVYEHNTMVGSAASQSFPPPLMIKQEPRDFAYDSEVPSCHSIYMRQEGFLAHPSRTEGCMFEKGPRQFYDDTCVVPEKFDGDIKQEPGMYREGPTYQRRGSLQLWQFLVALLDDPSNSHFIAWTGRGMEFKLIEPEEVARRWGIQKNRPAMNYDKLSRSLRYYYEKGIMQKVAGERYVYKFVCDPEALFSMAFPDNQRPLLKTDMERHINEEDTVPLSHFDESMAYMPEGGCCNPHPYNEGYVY
# Summary of the method: as §1
# ERF = molecular target: T2, ERF (Homo sapiens, UniProt P50548 1-548)
# T2 sequence: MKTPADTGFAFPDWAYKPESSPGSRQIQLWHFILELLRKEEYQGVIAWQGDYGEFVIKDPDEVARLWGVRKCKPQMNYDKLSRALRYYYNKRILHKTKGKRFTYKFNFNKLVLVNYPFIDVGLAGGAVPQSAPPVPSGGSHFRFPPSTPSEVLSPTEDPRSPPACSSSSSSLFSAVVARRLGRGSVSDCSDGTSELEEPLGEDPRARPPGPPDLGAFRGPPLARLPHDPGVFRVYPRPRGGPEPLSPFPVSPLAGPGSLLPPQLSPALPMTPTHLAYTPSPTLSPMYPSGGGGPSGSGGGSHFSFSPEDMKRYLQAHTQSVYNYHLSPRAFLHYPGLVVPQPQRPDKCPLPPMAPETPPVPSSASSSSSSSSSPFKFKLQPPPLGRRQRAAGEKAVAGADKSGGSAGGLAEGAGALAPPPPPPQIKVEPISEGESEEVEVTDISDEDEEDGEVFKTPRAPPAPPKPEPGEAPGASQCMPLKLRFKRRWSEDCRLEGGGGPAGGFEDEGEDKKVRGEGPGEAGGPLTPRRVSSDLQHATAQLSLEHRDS
# Summary of the method: as §1
# ETV3L = molecular target: T3, ETV3L (Homo sapiens, UniProt Q6ZN32 1-361)
# T3 sequence: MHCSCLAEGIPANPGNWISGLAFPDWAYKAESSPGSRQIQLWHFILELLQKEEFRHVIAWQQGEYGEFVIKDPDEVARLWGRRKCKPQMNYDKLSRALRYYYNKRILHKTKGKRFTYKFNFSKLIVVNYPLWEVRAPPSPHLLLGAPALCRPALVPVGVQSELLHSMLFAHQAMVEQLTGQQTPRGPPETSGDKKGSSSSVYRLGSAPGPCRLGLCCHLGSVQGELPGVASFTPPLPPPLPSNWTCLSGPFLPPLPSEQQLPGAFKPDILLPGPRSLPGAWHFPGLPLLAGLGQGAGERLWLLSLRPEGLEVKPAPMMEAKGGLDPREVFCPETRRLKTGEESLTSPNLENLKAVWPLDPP
# Summary of the method: as §1
# ETS2 = molecular target: T4, ETS2 (Homo sapiens, UniProt P15036 1-469)
# T4 sequence: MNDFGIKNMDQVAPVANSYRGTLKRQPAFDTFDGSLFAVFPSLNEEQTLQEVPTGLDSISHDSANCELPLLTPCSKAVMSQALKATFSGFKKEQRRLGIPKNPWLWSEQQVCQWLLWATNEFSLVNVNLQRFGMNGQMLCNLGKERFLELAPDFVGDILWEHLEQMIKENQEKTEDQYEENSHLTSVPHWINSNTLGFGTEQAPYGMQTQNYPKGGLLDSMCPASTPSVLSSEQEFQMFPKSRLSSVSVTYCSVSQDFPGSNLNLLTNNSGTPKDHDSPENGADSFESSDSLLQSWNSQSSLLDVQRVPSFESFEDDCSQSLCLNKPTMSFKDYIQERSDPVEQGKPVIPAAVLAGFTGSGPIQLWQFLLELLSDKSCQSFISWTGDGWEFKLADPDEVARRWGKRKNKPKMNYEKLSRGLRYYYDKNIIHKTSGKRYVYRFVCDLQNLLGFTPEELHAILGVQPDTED
# Summary of the method: as §1
# SPDEF = molecular target: T5, SPDEF (Homo sapiens, UniProt O95238 1-335)
# T5 sequence: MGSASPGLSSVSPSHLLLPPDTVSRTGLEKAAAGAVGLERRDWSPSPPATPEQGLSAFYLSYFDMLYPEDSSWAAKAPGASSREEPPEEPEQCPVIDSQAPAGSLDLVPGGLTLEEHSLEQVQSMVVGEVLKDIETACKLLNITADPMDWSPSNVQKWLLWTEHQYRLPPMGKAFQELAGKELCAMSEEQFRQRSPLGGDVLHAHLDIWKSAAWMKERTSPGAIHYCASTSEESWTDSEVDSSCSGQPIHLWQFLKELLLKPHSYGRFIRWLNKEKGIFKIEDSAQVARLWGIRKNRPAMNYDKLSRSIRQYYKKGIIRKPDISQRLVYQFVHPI
# Summary of the method: as §1
# ETV3 = molecular target: T6, ETV3 (Homo sapiens, UniProt P41162-2 1-143)
# T6 sequence: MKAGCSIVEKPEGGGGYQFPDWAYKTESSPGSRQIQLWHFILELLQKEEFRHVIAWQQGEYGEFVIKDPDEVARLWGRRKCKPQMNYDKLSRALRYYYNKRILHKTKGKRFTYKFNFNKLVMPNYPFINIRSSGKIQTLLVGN
# Summary of the method: as §1
# ETV6 = ETV6 (Homo sapiens, UniProt P41212 1-452)
# ETV6, sequence (P41212 whole entry): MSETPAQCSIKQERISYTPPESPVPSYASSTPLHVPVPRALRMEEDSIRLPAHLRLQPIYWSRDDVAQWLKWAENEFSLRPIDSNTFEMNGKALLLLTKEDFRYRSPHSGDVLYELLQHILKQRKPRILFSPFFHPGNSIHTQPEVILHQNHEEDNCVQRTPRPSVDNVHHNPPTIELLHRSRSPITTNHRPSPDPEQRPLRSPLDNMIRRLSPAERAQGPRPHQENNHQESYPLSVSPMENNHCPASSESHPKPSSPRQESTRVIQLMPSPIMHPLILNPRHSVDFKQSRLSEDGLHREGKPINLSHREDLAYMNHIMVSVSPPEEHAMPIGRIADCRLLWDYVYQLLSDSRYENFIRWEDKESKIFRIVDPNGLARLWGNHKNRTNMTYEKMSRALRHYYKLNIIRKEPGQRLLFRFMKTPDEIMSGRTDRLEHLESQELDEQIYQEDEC
# Summary of the method: as §1
sequence,measurement,setting,value
GCAACC,binding signal,ETV5,"1.04 fold enrichment (6-mer frequency, TF over GST control)"
same,binding signal,SPIC,"1.09 fold enrichment (6-mer frequency, TF over GST control)"
same,binding signal,ELF4,"1.03 fold enrichment (6-mer frequency, TF over GST control)"
same,binding signal,ETV1,"1.02 fold enrichment (6-mer frequency, TF over GST control)"
same,binding signal,ERF,"1.1 fold enrichment (6-mer frequency, TF over GST control)"
same,binding signal,ETV3L,"1.03 fold enrichment (6-mer frequency, TF over GST control)"
same,binding signal,ETS2,"1.03 fold enrichment (6-mer frequency, TF over GST control)"
same,binding signal,SPDEF,"1.13 fold enrichment (6-mer frequency, TF over GST control)"
same,binding signal,ETV3,"1.02 fold enrichment (6-mer frequency, TF over GST control)"
same,binding signal,ETV6,"1.02 fold enrichment (6-mer frequency, TF over GST control)"
